The source of these data is PubChem BioAssay (NCI).

About 83,000 compounds went through this panel and 20% of them were active in at least one assay; those are over-represented in the sample as a whole.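 96-well plates, one dose, 48 hours. Percent growth reported; active if below 10.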 A number with no mark means an inactive call. Calls of active or inactive are those of the source.

Some test systems named below: DU-145 prostate; K-562 leukemia; MALME-3M melanoma; MDA-MB-231 breast; SF-268 CNS; SF-295 CNS; SF-539 CNS; UACC-257 melanoma; M14 melanoma; HCT-15 colon; HT29 colon; SNB-75 CNS; SNB-19 CNS; U251 CNS; PC-3 prostate; SK-MEL-5 melanoma; UACC-62 melanoma; LOX IMVI melanoma; SK-MEL-28 melanoma; RXF 393 renal.
Common to all, as to assay: NCI-60 one-dose screen, 48 h (100 = growth as untreated, 0 = no growth, -100 = all killed)
Conditions in all cases: 10 µM unless noted

`Nc1nc2ccc(CNc3ccc(C(=O)NC(CC(=O)O)C(=O)O)cc3)cc2c(=O)[nH]1` (stereo unspecified): the growth with DU-145 prostate is 44.9%; in the test on K-562 leukemia it was 12.2%; in the test with MALME-3M melanoma, 71.7%; in the test with MDA-MB-231 breast, 120%; with SF-268 CNS, 40.1%; in the test on SF-295 CNS it was 29.8%. For the same molecule, the growth in the test on SF-539 CNS was 38.4%; with UACC-257 melanoma, 42.3%; in the test on M14 melanoma, 32.8%; with HCT-15 colon, 39.8%; in the test with HT29 colon, 18.6%; with SNB-75 CNS, 70.4%. Moreover, the growth with SNB-19 CNS is 62.6%; with U251 CNS, 49.5%; in the test with PC-3 prostate it was 33.1%; in the test on SK-MEL-5 melanoma, 30%; with UACC-62 melanoma it was 31.6%; with LOX IMVI melanoma, 19.5%. Also, the growth with SK-MEL-28 melanoma was 106%.
`CC(C)(C)NC(C1=CC(C)(C)c2ccccc2C1=O)c1ccccc1` (stereo unspecified): the growth in the test on DU-145 prostate was -26.2% (active); in the test on K-562 leukemia, -34.8% (active); in the test on MALME-3M melanoma, -43% (active); in the test with MDA-MB-231 breast, -1.43% (active); with SF-268 CNS, -11.3% (active); in the test with SF-295 CNS it was 37.8%. The growth in the test on SF-539 CNS is -40.7% (active); with UACC-257 melanoma it was -59.3% (active); in the test with M14 melanoma, -41.5% (active); in the test with HCT-15 colon, -58.7% (active); in the test with HT29 colon it was -60.2% (active); in the test on SNB-75 CNS it was 16.3%. Besides, the growth is 25% in the test with SNB-19 CNS; -67.7% (active) in the test on U251 CNS; -79% (active) in the test on PC-3 prostate; 3.82% (active) with SK-MEL-5 melanoma; -23.5% (active) in the test on UACC-62 melanoma; -66% (active) in the test with LOX IMVI melanoma. Further, the growth in the test on SK-MEL-28 melanoma was -10.5% (active).
With `Nc1ncnc2c1ncn2C1OC(COC(c2ccccc2)(c2ccccc2)c2ccccc2)C(O)C1O` (stereo unspecified), the growth with DU-145 prostate is 73%; with K-562 leukemia, 82.3%; with MALME-3M melanoma it was 95.5%; in the test on MDA-MB-231 breast, 84.5%; in the test on SF-268 CNS, 100%; in the test on SF-295 CNS, 48.1%. For the same molecule, the growth was 103% with SF-539 CNS; 108% with UACC-257 melanoma; 101% in the test with M14 melanoma; 98.2% in the test with HCT-15 colon; 82.8% with HT29 colon; 76.2% in the test with SNB-75 CNS. Besides, the growth was 96.5% in the test on SNB-19 CNS; 99.5% with U251 CNS; 88.7% with PC-3 prostate; 92.3% with SK-MEL-5 melanoma; 95.6% with UACC-62 melanoma; 91.4% in the test on LOX IMVI melanoma. Also, the growth with SK-MEL-28 melanoma is 96.2%.
In the case of `COc1ccc(-c2cnc(-c3ccc(F)cc3)[nH]2)cc1`, the growth in the test on DU-145 prostate is 113%; in the test on K-562 leukemia, 57.1%; with MALME-3M melanoma, 288%; in the test on MDA-MB-231 breast, 100%; with SF-268 CNS, 92.6%; with SF-295 CNS it was 96.6%. The growth with SF-539 CNS is 105%; with UACC-257 melanoma it was -25.1% (active); in the test on M14 melanoma, -17.3% (active); in the test on HCT-15 colon it was 53.2%; with HT29 colon it was 16.4%; with SNB-75 CNS it was 98.6%. The growth in the test on SNB-19 CNS was 98.5%; in the test with U251 CNS, 33.3%; in the test with PC-3 prostate, 73.7%; in the test on UACC-62 melanoma it was 82.2%; in the test on LOX IMVI melanoma, 6.54% (active); in the test on SK-MEL-28 melanoma, 110%.
Take `CCCOC(=O)c1ccc([N+](=O)[O-])o1`: the growth in the test with DU-145 prostate was 118%; in the test on MALME-3M melanoma, 116%; in the test on MDA-MB-231 breast, 103%; in the test with RXF 393 renal, 109%; with SF-268 CNS, 100%; in the test with SF-295 CNS, 120%. The growth with SF-539 CNS is 93.8%; with UACC-257 melanoma, 110%; in the test on M14 melanoma it was 98.8%; in the test with HCT-15 colon, 102%; in the test with HT29 colon, 92.2%; in the test on SNB-75 CNS, 83.7%. For the same molecule, the growth in the test on SNB-19 CNS is 111%; in the test with U251 CNS, 101%; in the test with PC-3 prostate, 91.6%; in the test with SK-MEL-5 melanoma, 116%; in the test with UACC-62 melanoma, 104%; in the test with LOX IMVI melanoma, 101%. Moreover, the growth with SK-MEL-28 melanoma is 106%.
Regarding `CC(=O)N1N=C(CCC(=O)c2nc3ccc([N+](=O)[O-])cc3[nH]2)OC1c1ccc(O)cc1` (stereo unspecified), the growth in the test with DU-145 prostate was 108%; in the test on MALME-3M melanoma it was 94.4%; with MDA-MB-231 breast, 102%; with RXF 393 renal, 111%; in the test on SF-268 CNS, 97.7%; in the test on SF-295 CNS, 96.4%. Moreover, the growth in the test on SF-539 CNS was 100%; with UACC-257 melanoma, 103%; in the test with M14 melanoma, 103%; in the test on HCT-15 colon it was 97.1%; in the test on HT29 colon it was 76.5%; in the test on SNB-75 CNS, 97.9%. Besides, the growth was 107% in the test on SNB-19 CNS; 109% in the test with U251 CNS; 101% in the test with PC-3 prostate; 112% in the test with SK-MEL-5 melanoma; 105% with UACC-62 melanoma; 94.8% in the test on LOX IMVI melanoma. Also, the growth in the test with SK-MEL-28 melanoma is 115%.
Regarding `Cc1ccn2cc(Cc3cc(=O)oc4c3ccc3ccccc34)c(=O)nc2c1`, the growth with DU-145 prostate is 110%; in the test on MALME-3M melanoma it was 99.8%; in the test with MDA-MB-231 breast, 97.6%; in the test with RXF 393 renal, 106%; in the test on SF-268 CNS, 94.8%; in the test with SF-295 CNS, 96.1%. Also, the growth in the test on SF-539 CNS was 93.7%; with UACC-257 melanoma it was 86.3%; with M14 melanoma it was 96.8%; in the test with HCT-15 colon, 97.4%; in the test on HT29 colon, 87.8%; in the test with SNB-75 CNS, 81.4%. In addition, the growth with SNB-19 CNS is 103%; in the test with U251 CNS, 102%; in the test with PC-3 prostate, 104%; in the test with SK-MEL-5 melanoma it was 100%; in the test on UACC-62 melanoma, 96.6%; with LOX IMVI melanoma, 98.6%. In addition, in the test with SK-MEL-28 melanoma, the growth was 100%.
Take `CCn1c(SC)nnc1-c1cc2c([nH]c3ccccc32)c(-c2cccc(O)c2)n1`: the growth was 28.1% in the test with DU-145 prostate; 33.1% in the test with MALME-3M melanoma; 23.1% with MDA-MB-231 breast; -32.9% (active) in the test on RXF 393 renal; 32.4% with SF-268 CNS; -20.1% (active) with SF-295 CNS. Besides, the growth with SF-539 CNS was -9.07% (active); with UACC-257 melanoma, 57.4%; in the test with M14 melanoma, 10.8%; in the test with HCT-15 colon it was 20.4%; with HT29 colon, 50.7%; in the test on SNB-75 CNS, -23.1% (active). Also, the growth with SNB-19 CNS is 52.8%; in the test with U251 CNS, 15.5%; in the test with PC-3 prostate, 24.6%; in the test with SK-MEL-5 melanoma, -16.2% (active); in the test with UACC-62 melanoma, 36.7%; in the test with LOX IMVI melanoma it was 16.5%. Besides, the growth in the test with SK-MEL-28 melanoma is 41.3%.
